Data taken from the supplement of paper PMC10849652.
Of roughly 8,800 targets only a part is listed; those with a hit were picked by preference. About 0.5% of all pairs of compound and target were hits. A number with no mark means an inactive call.

Columns and labels:
Test in all cases: log2 fold change, soluble protein after heating vs DMSO (PISA); higher = thermal stabilisation; K562 lysate, 10 uM; active = over 0.2 and 3.5 SD of the protein, either way, in both replicates (recomputed)
[1] = compound: C1=CC=C(C=C1)[C@H](COC2=CC3=C(C=C2)NC(=O)N3)NC(=O)C4=CC=CN(C4=O)CC5=CC(=C(C=C5)F)F
Procedure, shortened: (§1)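 Log-two fold change in thermal stability relative to solvent controls is reported from duplicates. For each sample, crude K562 extract from dounce-homogenised pellets in PBS pH 7.4 with 1 mM MgCl2, at 1 mg/mL protein, was treated with 10 μM compound for 30 min. Aliquots heated for 3 min across 48°C-58°C were pooled, brought to 0.5% NP-40 at 4°C and cleared at 21,000xg for 90 min. The supernatant was quantified by TMTpro 16plex LC-MS/MS with channel sums equalised.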

[2] = compound: CC1=C(SC2=C1C(=N[C@H](C3=NN=C(N32)C)CC(=O)N)C4=CC=C(C=C4)Cl)C
Procedure, shortened: as §1

[3] = compound: CC1=C2C(=CC=C1)N=C(N(C2=O)C3=CC=CC=C3C)CN4C=NC5=C(N=CN=C54)N
Procedure, shortened: as §1

[4] = compound: Cc1sc2c(c1C)C(c1ccc(Cl)cc1)=N[C@@H](CC(=O)OC(C)(C)C)c1nnc(C)n1-2
Procedure, shortened: as §1

[5] = compound: c1ccc([C@@H]2C[C@H]2NC2CCNCC2)cc1
Procedure, shortened: as §1

Sequence of UniProt Q9Y297 (Q9Y297 whole entry, looked up): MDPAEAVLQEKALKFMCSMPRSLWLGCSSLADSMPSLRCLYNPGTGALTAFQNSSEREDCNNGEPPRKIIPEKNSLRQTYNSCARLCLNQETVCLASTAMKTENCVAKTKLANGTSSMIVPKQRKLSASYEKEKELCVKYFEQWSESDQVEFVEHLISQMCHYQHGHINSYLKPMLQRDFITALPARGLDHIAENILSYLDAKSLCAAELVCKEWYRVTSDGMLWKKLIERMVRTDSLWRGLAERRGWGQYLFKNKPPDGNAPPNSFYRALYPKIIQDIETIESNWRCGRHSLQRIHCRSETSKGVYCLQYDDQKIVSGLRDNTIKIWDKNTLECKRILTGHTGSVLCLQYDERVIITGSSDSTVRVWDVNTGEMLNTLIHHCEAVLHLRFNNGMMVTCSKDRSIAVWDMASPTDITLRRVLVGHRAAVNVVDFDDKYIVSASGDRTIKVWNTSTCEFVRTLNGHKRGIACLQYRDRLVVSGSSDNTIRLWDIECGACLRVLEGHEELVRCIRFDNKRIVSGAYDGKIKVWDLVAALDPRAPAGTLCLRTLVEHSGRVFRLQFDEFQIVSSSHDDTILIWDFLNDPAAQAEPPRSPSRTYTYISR
Sequence of UniProt A8MTT3 (A8MTT3 whole entry, looked up): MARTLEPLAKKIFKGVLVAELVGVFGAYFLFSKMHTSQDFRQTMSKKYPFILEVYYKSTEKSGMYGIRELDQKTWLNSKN
Sequence of UniProt Q00535 (Q00535 whole entry, looked up): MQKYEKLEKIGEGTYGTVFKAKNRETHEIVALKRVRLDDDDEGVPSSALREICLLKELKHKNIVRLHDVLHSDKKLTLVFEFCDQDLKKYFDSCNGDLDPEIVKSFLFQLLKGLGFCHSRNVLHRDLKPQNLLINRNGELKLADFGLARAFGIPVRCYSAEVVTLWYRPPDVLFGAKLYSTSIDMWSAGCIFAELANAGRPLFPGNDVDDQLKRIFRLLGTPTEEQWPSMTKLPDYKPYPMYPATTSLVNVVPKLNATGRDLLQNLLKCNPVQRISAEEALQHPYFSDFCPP
Sequence of UniProt Q86WR0 (Q86WR0 whole entry, looked up): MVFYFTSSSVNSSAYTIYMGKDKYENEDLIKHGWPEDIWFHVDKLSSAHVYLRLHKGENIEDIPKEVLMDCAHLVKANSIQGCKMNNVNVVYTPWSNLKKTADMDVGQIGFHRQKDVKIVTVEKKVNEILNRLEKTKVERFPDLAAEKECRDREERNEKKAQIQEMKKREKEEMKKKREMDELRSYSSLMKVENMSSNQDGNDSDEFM
Sequence of UniProt Q8TDI0 (Q8TDI0 whole entry, looked up): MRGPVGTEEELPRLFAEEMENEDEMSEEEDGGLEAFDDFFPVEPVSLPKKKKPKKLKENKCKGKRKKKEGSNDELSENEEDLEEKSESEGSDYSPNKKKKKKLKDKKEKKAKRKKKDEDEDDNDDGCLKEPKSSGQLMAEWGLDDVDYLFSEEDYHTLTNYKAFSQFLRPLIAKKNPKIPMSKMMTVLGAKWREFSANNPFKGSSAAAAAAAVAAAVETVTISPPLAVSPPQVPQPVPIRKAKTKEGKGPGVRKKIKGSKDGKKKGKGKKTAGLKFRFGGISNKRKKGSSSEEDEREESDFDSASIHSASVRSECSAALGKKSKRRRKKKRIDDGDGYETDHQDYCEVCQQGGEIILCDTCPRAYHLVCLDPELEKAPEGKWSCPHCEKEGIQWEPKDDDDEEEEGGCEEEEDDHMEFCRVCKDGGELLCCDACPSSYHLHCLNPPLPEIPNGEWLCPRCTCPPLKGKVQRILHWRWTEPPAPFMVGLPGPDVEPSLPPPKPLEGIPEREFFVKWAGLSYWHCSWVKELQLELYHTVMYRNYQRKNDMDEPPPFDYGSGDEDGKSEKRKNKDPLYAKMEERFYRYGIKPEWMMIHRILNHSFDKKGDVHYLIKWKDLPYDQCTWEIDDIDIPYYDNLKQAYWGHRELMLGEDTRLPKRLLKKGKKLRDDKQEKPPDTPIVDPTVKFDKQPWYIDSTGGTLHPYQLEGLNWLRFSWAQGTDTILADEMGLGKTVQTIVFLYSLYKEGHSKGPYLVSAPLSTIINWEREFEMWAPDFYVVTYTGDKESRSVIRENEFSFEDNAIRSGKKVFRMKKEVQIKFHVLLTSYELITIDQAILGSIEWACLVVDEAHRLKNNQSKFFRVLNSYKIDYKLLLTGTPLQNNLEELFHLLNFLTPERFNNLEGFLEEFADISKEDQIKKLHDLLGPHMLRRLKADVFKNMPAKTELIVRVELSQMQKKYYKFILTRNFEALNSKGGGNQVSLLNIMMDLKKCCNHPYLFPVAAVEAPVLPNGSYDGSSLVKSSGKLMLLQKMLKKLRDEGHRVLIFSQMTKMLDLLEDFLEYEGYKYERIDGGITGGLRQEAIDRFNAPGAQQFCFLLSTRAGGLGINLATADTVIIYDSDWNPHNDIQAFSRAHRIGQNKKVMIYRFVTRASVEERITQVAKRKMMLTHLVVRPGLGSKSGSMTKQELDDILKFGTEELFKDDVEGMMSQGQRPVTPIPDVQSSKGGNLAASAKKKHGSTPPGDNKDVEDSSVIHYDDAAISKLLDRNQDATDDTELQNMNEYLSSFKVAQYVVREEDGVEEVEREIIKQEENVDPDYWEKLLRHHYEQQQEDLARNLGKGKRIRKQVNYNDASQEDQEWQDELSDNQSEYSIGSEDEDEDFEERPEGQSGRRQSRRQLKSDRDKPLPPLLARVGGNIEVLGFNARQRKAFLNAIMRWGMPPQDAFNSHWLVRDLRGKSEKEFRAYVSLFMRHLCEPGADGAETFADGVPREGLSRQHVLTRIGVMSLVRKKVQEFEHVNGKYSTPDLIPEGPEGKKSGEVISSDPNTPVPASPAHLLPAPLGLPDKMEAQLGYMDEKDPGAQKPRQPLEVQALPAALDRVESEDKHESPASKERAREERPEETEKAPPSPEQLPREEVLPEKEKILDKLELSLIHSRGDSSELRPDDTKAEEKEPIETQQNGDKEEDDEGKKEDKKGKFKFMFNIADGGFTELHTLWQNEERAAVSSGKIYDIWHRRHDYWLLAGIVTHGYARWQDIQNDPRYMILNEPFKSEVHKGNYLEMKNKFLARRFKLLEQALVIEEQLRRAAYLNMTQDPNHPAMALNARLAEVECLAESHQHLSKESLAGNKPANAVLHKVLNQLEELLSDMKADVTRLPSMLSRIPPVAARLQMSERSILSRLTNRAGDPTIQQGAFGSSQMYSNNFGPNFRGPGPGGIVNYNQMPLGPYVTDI
Sequence of UniProt P25440 (P25440 whole entry, looked up): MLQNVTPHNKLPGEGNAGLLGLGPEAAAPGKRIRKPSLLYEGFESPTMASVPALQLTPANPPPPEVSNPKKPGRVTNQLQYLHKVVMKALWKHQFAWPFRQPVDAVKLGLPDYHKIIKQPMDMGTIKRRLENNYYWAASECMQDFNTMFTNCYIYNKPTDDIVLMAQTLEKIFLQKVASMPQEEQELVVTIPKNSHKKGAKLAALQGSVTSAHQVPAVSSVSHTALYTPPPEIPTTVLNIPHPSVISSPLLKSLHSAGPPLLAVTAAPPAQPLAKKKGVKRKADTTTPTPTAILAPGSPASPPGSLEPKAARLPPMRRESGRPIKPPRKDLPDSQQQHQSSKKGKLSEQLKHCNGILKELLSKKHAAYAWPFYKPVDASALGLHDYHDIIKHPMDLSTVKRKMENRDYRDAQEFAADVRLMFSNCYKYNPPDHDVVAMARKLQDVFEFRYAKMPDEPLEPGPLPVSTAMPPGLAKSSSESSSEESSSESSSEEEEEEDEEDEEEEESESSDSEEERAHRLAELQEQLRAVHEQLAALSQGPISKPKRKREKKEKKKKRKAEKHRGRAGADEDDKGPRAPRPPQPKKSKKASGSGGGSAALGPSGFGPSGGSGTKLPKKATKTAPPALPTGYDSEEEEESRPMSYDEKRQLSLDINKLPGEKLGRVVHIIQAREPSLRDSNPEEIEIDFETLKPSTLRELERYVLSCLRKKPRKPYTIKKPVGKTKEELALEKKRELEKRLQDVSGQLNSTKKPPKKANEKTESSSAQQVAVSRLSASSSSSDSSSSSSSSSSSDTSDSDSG
Sequence of UniProt P14635 (P14635 whole entry, looked up): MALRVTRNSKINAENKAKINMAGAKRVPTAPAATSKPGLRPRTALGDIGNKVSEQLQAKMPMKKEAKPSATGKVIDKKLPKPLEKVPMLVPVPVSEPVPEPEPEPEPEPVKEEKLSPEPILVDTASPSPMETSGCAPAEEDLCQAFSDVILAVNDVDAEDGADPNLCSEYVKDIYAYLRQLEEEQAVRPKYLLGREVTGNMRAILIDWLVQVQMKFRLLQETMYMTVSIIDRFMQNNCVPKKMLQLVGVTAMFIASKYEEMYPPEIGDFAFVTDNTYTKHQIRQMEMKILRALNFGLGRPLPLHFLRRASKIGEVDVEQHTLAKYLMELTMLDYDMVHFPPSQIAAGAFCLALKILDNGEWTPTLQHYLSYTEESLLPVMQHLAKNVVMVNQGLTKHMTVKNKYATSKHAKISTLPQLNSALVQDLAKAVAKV
Sequence of UniProt Q8IYX8 (Q8IYX8 whole entry, looked up): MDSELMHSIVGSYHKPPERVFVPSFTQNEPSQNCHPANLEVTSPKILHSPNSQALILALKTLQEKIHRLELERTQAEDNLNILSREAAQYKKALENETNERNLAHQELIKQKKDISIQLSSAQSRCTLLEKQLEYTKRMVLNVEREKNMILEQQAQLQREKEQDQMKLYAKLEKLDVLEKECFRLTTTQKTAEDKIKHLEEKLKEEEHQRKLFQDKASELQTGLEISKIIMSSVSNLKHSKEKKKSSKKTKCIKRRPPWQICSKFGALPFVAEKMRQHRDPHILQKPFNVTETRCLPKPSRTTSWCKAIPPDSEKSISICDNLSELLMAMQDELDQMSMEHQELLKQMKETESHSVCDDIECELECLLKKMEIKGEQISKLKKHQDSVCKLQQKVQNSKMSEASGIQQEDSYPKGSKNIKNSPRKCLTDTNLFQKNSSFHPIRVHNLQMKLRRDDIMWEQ
Sequence of UniProt P0DMB2 (P0DMB2 whole entry, looked up): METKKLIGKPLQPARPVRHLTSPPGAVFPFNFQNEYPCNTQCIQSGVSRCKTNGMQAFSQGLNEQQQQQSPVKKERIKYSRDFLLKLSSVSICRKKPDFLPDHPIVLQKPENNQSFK

Target	log2 fold change [1]	log2 fold change [2]	log2 fold change [3]	log2 fold change [4]	log2 fold change [5]
CHCHD2 (UniProt Q9Y6H1)	-0.123	-0.043	-0.015	0.062	-0.01
CCNY (UniProt Q8ND76)	-0.04	0.048	-0.104	-0.064	-0.028
CDK9 isoform 2 (UniProt P50750)	-0.001	-0.043	-0.015	-0.008	-0.114
BCR (UniProt P11274)	-0.03	0.005	-0.014	0.007	0.027
BCKDK (UniProt O14874)	-0.036	-0.007	-0.037	0.016	0.012
CCDC25 (UniProt Q86WR0)	0.008	0.035	0.023	-0.015	0.164
CDK5RAP2 (UniProt Q96SN8)	0.018	0.038	0.041	-0.026	0.072
CEPT1 (UniProt Q9Y6K0)	-0.13	-0.017	0.062	-0.054	0.061
CCNB1 (UniProt P14635)	-0.019	0.063	0.038	-0.032	0.036
C1orf112 (UniProt Q9NSG2)	0.066	-0.011	-0.007	0.066	-0.345
CCNA2 (UniProt P20248)	0.013	-0.006	-0.003	-0.021	-0.068
C8orf37 (UniProt Q96NL8)	0.072	-0.08	-0.094	-0.008	0.141
CHD5 (UniProt Q8TDI0)	-0.039	0.003	-0.002	0.085	0.032
BPHL (UniProt Q86WA6)	0.284	0.038	-0.028	0.158	0.014
ATP6V1B1 (UniProt P15313)	0.023	0.004	0.004	-0.023	-0.157
CDS2 (UniProt O95674)	0.01	0.004	-0.056	-0.034	-0.024
BTAF1 (UniProt O14981)	0.013	0	-0.005	0.04	-0.02
BRD2 isoform 2 (UniProt P25440)	0.024	1.06 (active)	0.081	0.644 (active)	0.071
CDC42EP4 (UniProt Q9H3Q1)	0.113	-0.084	-0.098	0.004	-0.036
CDC16 (UniProt Q13042)	-0.038	0.027	0.025	0.03	0.021
ATG4B (UniProt Q9Y4P1)	0.004	0.034	0.017	-0.002	0.051

Target	log2 fold change [1]	log2 fold change [2]	log2 fold change [3]	log2 fold change [4]	log2 fold change [5]
BCL2L12 (UniProt Q9HB09)	0.162	0.119	0.035	-0.011	-0.044
C18orf32 (UniProt Q8TCD1)	0.039	0.004	-0.245	-0.028	0.076
CCT6A (UniProt P40227)	0.007	-0.007	-0.01	0.004	0.025
ATE1 isoform 2 (UniProt O95260)	-0.015	-0.008	-0.004	0.009	-0.087
CEP120 (UniProt Q8N960)	-0.074	0.097	0.145	-0.169	0.184
CDK5 (UniProt Q00535)	-0.01	-0.03	-0.021	0.002	-0.02
CAMK2G isoform 8 (UniProt Q13555)	0.048	-0.063	-0.053	-0.007	-0.037
AVEN (UniProt Q9NQS1)	0.205	0.025	0.003	0.013	-0.058
CDC42BPA isoform 6 (UniProt Q5VT25)	0.008	-0.003	-0.008	0.026	0.052
CCDC51 (UniProt Q96ER9)	-0.063	0.023	-0.029	0.014	0.157
CASP6 (UniProt P55212)	0.004	0.011	0.015	0.009	-0.005
CEP152 (UniProt O94986)	0.024	-0.236	0.01	0.008	-0.028
CDK8 (UniProt P49336)	-0.05	-0.108	0.202	0.017	-0.045
CDC25C (UniProt P30307)	0.018	-0.011	0.023	0.07	0.027
BICRA (UniProt Q9NZM4)	-0.077	0.208		-0.122	-0.142
CDKL5 (UniProt O76039)			0.043	-0.139	-0.132
CEBPZOS (UniProt A8MTT3)			-0.03	-0.006	0.018
CANX (UniProt D6RHJ3)			0.072		
CACUL1 (UniProt Q86Y37)			-0.046	0.088	0.111
ATG4D (UniProt Q86TL0)	-0.011	0.057		0.041	
BNIP3 (UniProt Q12983)	0.034	-0.053		-0.023	-0.074

Target	log2 fold change [1]	log2 fold change [2]	log2 fold change [3]	log2 fold change [4]	log2 fold change [5]
CDC25A (UniProt P30304)				-0.064	
CENPV (UniProt Q7Z7K6)	0.059	-0.217	-0.201		0.166
BUD13 (UniProt Q9BRD0)	-0.037	0.068		-0.162	0.029
CHD4, A0A2R8Y521				-0.136	
CARHSP1 (UniProt H3BNU9)	-0.034	-0.224			0.094
ATPSCKMT (UniProt Q6P4H8)	0.111	-0.006		0.023	
C3AR1 (UniProt Q16581)	0.121	0.024			-0.083
CAPNS1 (UniProt K7ES78)			-0.094	-0.216	
BAHCC1 (UniProt Q9P281)			0.011	-0.187	-0.696 (active)
ATXN2 (UniProt F8WB06)				-0.014	
CASP7 isoform 3 (UniProt P55210)	0.035	-0.02		-0.105	
B3GALT6 (UniProt Q96L58)	0.055	0.041		0.269	
CAD (UniProt H7BZB3)			-0.011		-0.003
BMT2 (UniProt Q1RMZ1)					0.123
CD80 (UniProt P33681)			0.032	0.018	0.048
C9orf72 (UniProt Q96LT7)	-0.012	0.049		-0.028	0.002
BTRC (UniProt Q9Y297)	0.024	-0.042	-0.003		-0.048
C8orf88 (UniProt P0DMB2)	0.033	0.051		0.051	-0.002
CEP57L1 (UniProt Q8IYX8)	-0.078	0.115		0.143	0.099
